Compound activity: PubChem, The Scripps Research Institute Molecular Screening Center
TEAD-YAP inh = TEAD-YAP interaction inhibition | hit rate 1.4% among 640,000 | AID 1259422 | inhibition, % at 9.12 µM | HEK-TIYL cells, TEAD-Gal4/YAP UAS-luciferase luminescence; in the data active means inhibition above about 32%;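 further: 0% = median of test compound wells and 100% = reference inhibitor wells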
GPR151 ag = activators of human GPR151 | Q8TDV0 | PathHunter beta-arrestin GPR151 cells, luminescence | activation, % at 11.2 µM | hit rate 1% among 650,000; in the data active means activation above about 4.9%;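 further: 0% = median of compound wells and 100% = cells with positive control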
MITF inh = blocks human microphthalmia-associated transcription factor; hit rate 0.91% among 650,000; AID 1259374; AlphaScreen MITF homodimerization, bead proximity signal; inhibition, % at 2.6 µM; in the data active means inhibition above about 50%;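 further: 0% = vehicle wells with protein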
FBW7 act = activators of human E3 ligase FBW7 | hit rate 0.13% among 650,000 | AID 1259310 | normalized activity (activation), % at 26.1 µM | AlphaScreen FBW7–phospho-cyclin E peptide binding, activator screen | Q969H0; in the data active means normalized activity above about 1.9%;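 further: purified mutant Fbw7 with reduced substrate affinity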
Target sequence (Q969H0 whole entry, looked up): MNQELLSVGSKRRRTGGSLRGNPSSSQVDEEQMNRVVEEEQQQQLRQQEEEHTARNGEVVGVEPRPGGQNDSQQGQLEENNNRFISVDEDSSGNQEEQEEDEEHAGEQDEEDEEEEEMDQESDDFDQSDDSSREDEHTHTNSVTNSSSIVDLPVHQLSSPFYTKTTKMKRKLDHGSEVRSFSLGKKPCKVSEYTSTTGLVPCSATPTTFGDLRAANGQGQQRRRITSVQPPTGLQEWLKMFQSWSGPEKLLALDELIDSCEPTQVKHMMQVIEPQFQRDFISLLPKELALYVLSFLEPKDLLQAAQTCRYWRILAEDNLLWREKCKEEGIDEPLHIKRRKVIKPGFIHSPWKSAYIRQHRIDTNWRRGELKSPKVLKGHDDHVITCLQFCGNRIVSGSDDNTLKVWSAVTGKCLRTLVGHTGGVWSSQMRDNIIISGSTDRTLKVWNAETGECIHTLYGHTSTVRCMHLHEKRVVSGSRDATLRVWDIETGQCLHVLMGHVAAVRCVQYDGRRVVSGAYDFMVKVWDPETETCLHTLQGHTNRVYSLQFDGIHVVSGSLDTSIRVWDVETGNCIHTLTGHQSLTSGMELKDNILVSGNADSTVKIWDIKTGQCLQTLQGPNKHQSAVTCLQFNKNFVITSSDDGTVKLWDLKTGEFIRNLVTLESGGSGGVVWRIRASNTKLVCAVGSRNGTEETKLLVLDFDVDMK
GPR151 conf act = human GPR151 activation, confirmation screen; shares compounds with GPR151 ag; GPR151 PathHunter beta-arrestin cells, luminescence, 90 min; % of EA-reagent control over plate median; activation, % at 11.2 µM; 6,700 tested, under 10 active; AID 1508609;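 active means mean percent activation across replicates above the confirmation screen cutoff of 4.91%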
GPR119 counter = counter-screen for GPR151 activators: effect on human GPR119; AID 1508611; shares compounds with GPR151 ag; activation, % at 11.2 µM; GPR119 PathHunter beta-arrestin cells, luminescence, 90 min; 0 = compound-well median, 100 = enzyme-acceptor control; hit rate 0.3% among 6,700;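 active means mean percent activation in the counterscreen above 29.09%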;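 further: counterscreen on off-target GPR119 to flag nonselective hits from the GPR151 activator screen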
Active calls of the source: *. Shown are actives, neighbours in structure and some others; about 3.5% of the full set was active somewhere.

For C=CCNS(=O)(=O)c1cc(C(=O)Nc2cc(Cl)cc(Cl)c2)ccc1F the results were TEAD-YAP inh -16, GPR151 ag -2, MITF inh -9 and FBW7 act 0.
Screening CCN1C(=C2C(=O)c3ccccc3C2=O)C=Cc2cc(C)ccc21 returned TEAD-YAP inh -44, GPR151 ag 1, MITF inh 9 and FBW7 act 0.
CCCN1C(=O)/C(=C\c2ccc(N(C)C)cc2)SC1=Nc1ccccc1 was read as TEAD-YAP inh -10, GPR151 ag -2, MITF inh 9 and FBW7 act 0.
Screening CCOC(=O)c1c(NC(=O)CSc2nnc3ccccn23)sc2c1CCCC2 returned TEAD-YAP inh -2, GPR151 ag 6.8*, MITF inh 11, FBW7 act 0, GPR151 conf act 1 and GPR119 counter 6.
`C=CCNC(=O)CN(c1ccccc1F)S(=O)(=O)c1ccc(C)cc1` gave TEAD-YAP inh -4, GPR151 ag 6.6*, MITF inh -5, FBW7 act 0, GPR151 conf act 0 and GPR119 counter 1.
Screening COCCCN1C(=O)c2ccc(C(=O)Oc3ccc(C(C)(C)C)cc3)cc2C1=O returned TEAD-YAP inh 3, GPR151 ag 5.2*, MITF inh 8, FBW7 act 1, GPR151 conf act 1 and GPR119 counter -3.
`COc1ccc(NC(=O)c2ccc(Br)s2)cc1OC` gave TEAD-YAP inh -29, GPR151 ag 8.8*, MITF inh 0, FBW7 act 0, GPR151 conf act 0 and GPR119 counter 9.
`O=C(NC1CCCCC1)NC1CCN(Cc2nnnn2Cc2ccco2)CC1` gave TEAD-YAP inh 0, GPR151 ag -1, MITF inh -13 and FBW7 act 0.
`CC(=O)Nc1cccc(-c2cnc3ccc(NC4CCOCC4)nn23)c1` gave TEAD-YAP inh 8, GPR151 ag 4.9*, MITF inh -8, FBW7 act 0, GPR151 conf act 0 and GPR119 counter 1.
Cc1ccc(OCC(=O)Nc2ccc3oc(=O)ccc3c2)c(C)c1 was read as TEAD-YAP inh 5, GPR151 ag 5.5*, MITF inh 1, FBW7 act 0, GPR151 conf act 0 and GPR119 counter -5.
Screening Cc1ccc(Cn2c(SCC(=O)C(C)(C)C)nc3ccsc3c2=O)cc1 returned TEAD-YAP inh -3, GPR151 ag 5.0*, MITF inh 7, FBW7 act 0, GPR151 conf act 1 and GPR119 counter 8.
Screening COc1ccc(S(=O)(=O)Nc2ccc3c(c2)n(C)c(=O)n3C)cc1 returned TEAD-YAP inh 11, GPR151 ag 1, MITF inh -3 and FBW7 act 0.
For CN1C(=O)OC2(C)CCc3ccccc3C12C (centres undefined) the results were TEAD-YAP inh 5, GPR151 ag 5.0*, MITF inh -10, FBW7 act 0, GPR151 conf act 0 and GPR119 counter 8.
`CC(=O)COc1ccc2c(oc(=O)c3ccccc32)c1C` gave TEAD-YAP inh -75, GPR151 ag 7.0*, MITF inh -8, FBW7 act 0, GPR151 conf act 0 and GPR119 counter 13.
Cc1ccc(C2=C/C(=C/c3ccccn3)C(=O)O2)c(C)c1 was read as TEAD-YAP inh -44, GPR151 ag 5.3*, MITF inh 1, FBW7 act 0, GPR151 conf act 2 and GPR119 counter -9.
`COc1ccc(OC)c(C(=O)COC(=O)c2cc(C)oc2C)c1` gave TEAD-YAP inh -8, GPR151 ag 13*, MITF inh -3, FBW7 act 0, GPR151 conf act 1 and GPR119 counter 11.
CC(C)N(CCNc1nc(-c2ccc(N3CCOCC3)nc2)nc2c1ncn2C(C)C)C(C)C was read as TEAD-YAP inh 19, GPR151 ag 3, MITF inh -14 and FBW7 act 0.
Screening Cc1ccc(C2(C(=O)N3CCC4(CC3)NC(=O)c3ccccc3O4)CC2)cc1 returned TEAD-YAP inh 3, GPR151 ag 5.6*, MITF inh -11, FBW7 act 0, GPR151 conf act 0 and GPR119 counter 0.
